DAT uptake mod = changed human dopamine transporter uptake under cocaine IC80; Q01959; LLC-PK1 hDAT cells, [14C]-dopamine uptake with cocaine IC80; actives deviate in either direction; B-score at 10 µM; 110,000 tested, 1.3% active; AID 449768;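 active = Z score or B-score, a plate-position-corrected score, falls beyond the plate's 99.7% confidence bounds, in either direction; inactive = both scores lie inside the 99.7% bounds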
PostGolgi ctrl = inhibits growth of the yeast control strain; 98,000 tested, 5% active; inhibition, % at 10 µM; efflux-deficient yeast background strain, growth absorbance A615, 16 h; AID 738
D1 mod = D1 dopamine receptor (human) allosteric modulation; 58,000 tested, 5.9% active; AID 641; HEK293 D1, CRE-luciferase, dopamine EC30 potentiation; actives deviate in either direction; B-score at 10 µM;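 active = luminescence count or its row- and column-corrected plate score outside the 99.7% band of the plate's sample wells, on either side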
PLAP activator = human PLAP activation; P05187; purified PLAP enzyme, luminescent substrate read-out; stronger effect = higher value; activation fold at 20 µM; 96,000 tested, 1.2% active; AID 696; in the data active = activation fold above about 2
PostGolgi yeast = growth inhibition of a yeast mutant, post-Golgi transport screen. post-Golgi transport phenotypic cell assay. inhibition, % at 10 µM. 98,000 tested, 0.9% active. AID 739;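 note: yeast cells grown in 1536-well plates; yeast grown about 18 h at 30C before absorbance read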
Cav32 inh = inhibitors of human Cav3.2 T-type calcium channel. B-score at 10 µM. O95180. Cav3.2-expressing cells, Fluo-4 calcium fluorescence FDSS; stronger effect = lower value. 100,000 tested, 4% active;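 active = single-dose well whose peak fluorescence ratio is a statistical outlier from its plate by either plate-standardised score or position-corrected B-score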
Hits are given with their value; 0 = inactive; - = not tested or not shown. Compounds with a hit are over-represented: about 12% of the library has one in this group of screens. Cut-off read from the data, not from the text of the source, unless noted: active = inhibition above about 30%; inactive = the rest.

SMILES	DAT uptake mod	PostGolgi ctrl	D1 mod	PLAP activator	PostGolgi yeast	Cav32 inh
CCc1c(C(=O)Nc2ccc(S(=O)(=O)N3CCOCC3)cc2)csc1C	0	0	0	0	0	0
N#CCCn1ccc(NC(=O)c2ccc(Cl)cc2)n1	0	0	0	0	0	0
CCN(Cc1ccncc1)C(=O)C1CCN(S(=O)(=O)c2cccs2)CC1	0	0	-	0	0	0
COc1ccc2c(c1)Cc1sc(NC(=O)c3ccco3)nc1-2	0	0	-	0	0	0
Nc1nc(SCc2ccc(Cl)cc2)ns1	0	44	0	0	0	0
N#Cc1cc2c(nc1SCC(=O)Nc1sc3c(c1C#N)CCC3)CCCCCC2	2.6	0	-	0	0	0
O=C(Nc1ccc2c(c1)OCCO2)c1cc2sccc2n1Cc1ccc(F)cc1	0	53	-	0	0	0
Cc1cc(C)n2nc(Cc3ccccc3)nc2n1	0	0	0	0	0	0
CC(=O)N1CCN(C(=O)COc2ccc(Br)cc2)CC1	0	0	0	0	0	0
Fc1ccc(/C=N/n2c(-c3cccs3)n[nH]c2=S)cc1	0	0	-	0	0	0
Cc1ccc(NC(=O)c2cccs2)cc1NC(=O)c1ccco1	0	32	0	0	0	0
S=C(NCc1ccco1)Nc1cccc(Cl)c1	0	0	-	0	0	0
CC(C)N1CCC2(CC1)N=C(c1ccc3c(c1)OCO3)CC(c1cc(Cl)ccc1O)N2 (stereo not drawn)	0	50	-	0	0	0
O=C(CSc1nnc(-c2ccccc2)n1Cc1ccco1)NCc1ccc2c(c1)OCO2	0	0	-	0	0	-4.1
Cc1csc(NC(=O)c2sc3nc(-c4cccs4)ccc3c2N)n1	0	0	-2.8	0	0	-5.4
Fc1ccc(-n2c(Cc3ccccc3)nnc2SCc2nc(-c3cccs3)no2)cc1	0	33	0	0	0	0
CCCCCCCOc1ccc(OC(=O)c2cccnc2)cc1	0	0	-	0	0	0
CC1=NN(c2ccc(F)cc2)C(=O)C1C(c1cccc(O)c1)c1c(C)[nH]n(-c2ccc(F)cc2)c1=O (stereo not drawn)	0	34.7	-	0	0	0
Cc1ccc(NC(=O)N2CCC(O)(c3ccc(Cl)cc3)CC2)cc1	0	0	0	0	0	-4.3
CC(=O)Nc1ccc(S(=O)(=O)N2CCc3c(Cl)cccc3C2)cc1	0	0	-	0	0	-4.3
Cc1ccc(/C=N\NC(=O)Cn2c(C)nc3ccccc32)o1	0	0	-	0	0	0
Cc1cccc(-c2c3c(=O)n(C)c(=O)n(C)c3c3c(C)cc(C)nn23)c1	-	-	3.6	-	-	-
COc1ccc(S(=O)(=O)n2nc(-c3ccc(Cl)cc3)cc2N)cc1OC	0	31	-	0	0	0
Cc1ccccc1OCC(O)Cn1c2ccccc2c2ccccc21 (stereo not drawn)	0	38	-	0	0	0
CN(c1ccccc1)S(=O)(=O)c1ccc(C(=O)OCC(=O)N2CCOCC2)cc1	0	0	0	0	0	0
SMILES	DAT uptake mod	PostGolgi ctrl	D1 mod	PLAP activator	PostGolgi yeast	Cav32 inh
O=C(CCSc1nnc(-c2ccncc2)o1)Nc1ccc(F)cc1	-	89	0	0	93	0
C/C=C(\C)C(=O)Nc1cccc(C2=NOC3(C2)C[C@@H](C(N)=O)N(C(=O)c2ccccc2C(=O)c2ccccc2)C3)c1 (stereo partly drawn)	0	-	-	-	-	0
CCn1c(SCC(=O)NC(C)c2ccccc2)nc2ccccc21 (stereo not drawn)	0	0	-	0	0	0
CC1(C)Cc2c(oc3ncn4ncnc4c23)CO1	0	0	-	0	0	0
Cc1ccccc1-c1nnc(SCCOc2ccc3c(C)cc(=O)oc3c2)o1	0	0	-	0	0	0
Cc1cc(C(=O)NC2CCCc3ccccc32)no1 (stereo not drawn)	0	0	0	0	0	0
Cc1ccccc1OCC(=O)Nc1ccc(N2CCN(S(C)(=O)=O)CC2)cc1	-8.1	0	0	0	0	0
Fc1ccc(C(CCCn2nnc(-c3cccnc3)n2)c2ccc(F)cc2)cc1	-	0	-	0	0	-4.21
CCNS(=O)(=O)c1ccc(S(=O)(=O)N(Cc2ccccn2)C2CCCCC2)cc1	0	0	0	0	0	0
Cc1ccc(C)c(NC(=S)NNC(=O)c2csc(C(C)C)c2)c1	0	-	-	-	-	0
COc1ccc2ccccc2c1CN1CCN(C)CC1	0	0	-2.4	0	0	0

Screening data as filed in PubChem BioAssay.
